Activity calls are given as the source filed them. Calls follow the shape of the full dose curve.
Biological target: Glucocorticoid receptor (Homo sapiens) (UniProt P04150)
Assay: GR-EFC Redistribution (AID 451)
Settings: CHO-K1 GR-EFC translocation, beta-gal luminescence, 2 h
Outline: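 CHO-K1 cells expressing nuclear EA and GR-ED fragments of b-gal; compounds titrated up to 46 uM final, 2 h at 37 C. GR nuclear translocation read as complemented b-gal luminescence after 1 h RT detection.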
Potency is read from the fitted curve at half-maximal effect.

Sequence of Glucocorticoid receptor (Homo sapiens) (P04150 whole entry, looked up): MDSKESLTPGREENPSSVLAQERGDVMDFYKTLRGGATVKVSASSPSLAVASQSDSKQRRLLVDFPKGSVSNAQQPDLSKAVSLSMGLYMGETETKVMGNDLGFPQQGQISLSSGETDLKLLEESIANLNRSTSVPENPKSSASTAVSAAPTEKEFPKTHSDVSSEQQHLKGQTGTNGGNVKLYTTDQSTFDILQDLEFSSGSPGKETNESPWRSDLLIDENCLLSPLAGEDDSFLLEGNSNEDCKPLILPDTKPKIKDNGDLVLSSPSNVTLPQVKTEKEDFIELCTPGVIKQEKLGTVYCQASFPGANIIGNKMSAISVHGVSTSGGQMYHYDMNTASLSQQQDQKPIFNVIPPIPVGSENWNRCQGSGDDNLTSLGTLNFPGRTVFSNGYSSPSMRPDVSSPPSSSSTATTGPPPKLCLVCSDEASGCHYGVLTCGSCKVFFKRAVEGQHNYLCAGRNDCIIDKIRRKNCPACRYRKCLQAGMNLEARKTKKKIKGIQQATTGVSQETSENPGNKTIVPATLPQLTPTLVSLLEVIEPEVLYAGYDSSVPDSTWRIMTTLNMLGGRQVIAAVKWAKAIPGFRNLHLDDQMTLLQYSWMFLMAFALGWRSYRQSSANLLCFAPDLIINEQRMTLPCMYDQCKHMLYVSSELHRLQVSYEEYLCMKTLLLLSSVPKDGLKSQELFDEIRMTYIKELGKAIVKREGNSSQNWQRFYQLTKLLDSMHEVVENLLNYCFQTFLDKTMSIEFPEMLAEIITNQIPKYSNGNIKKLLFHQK

Potency, inactive:
CC(C)C[C@@H](CC(=O)N[C@@H](CCC(=O)O)CC(=O)O)NC(=O)[C@@H]1CCCC[C@H]1NC(=O)C[C@@H](NC(=O)C[C@H](Cc1ccccc1)NC(=O)[C@@H]1CCCC[C@H]1N)C(C)C > 46 µM, CC(C)C[C@@H](CC(=O)N[C@@H](CCCN)CC(=O)N[C@@H]1CCCC[C@H]1C(=O)N[C@H](CC(=O)N[C@@H](CCC(=O)O)CC(=O)O)Cc1c[nH]c2ccccc12)NC(=O)[C@@H]1CNCC[C@H]1N > 46 µM, CC(C)C[C@@H](CC(=O)N[C@@H](CCC(=O)O)CC(=O)O)NC(=O)[C@@H]1CNCC[C@H]1NC(=O)C[C@@H](NC(=O)C[C@H](Cc1ccccc1)NC(=O)[C@@H]1CNCC[C@H]1N)C(C)C > 46 µM, CC(C)C[C@@H](CC(=O)N[C@@H](CCC(=O)O)CC(=O)O)NC(=O)[C@@H]1CNCC[C@H]1NC(=O)C[C@H](CCCN)NC(=O)C[C@H](Cc1c[nH]c2ccccc12)NC(=O)[C@@H]1CNCC[C@H]1N > 46 µM, CC(C)[C@@H](CC(=O)N[C@@H]1CCCC[C@H]1C(=O)N[C@H](CC(=O)N[C@@H](CCC(=O)O)CC(=O)O)Cc1c[nH]c2ccccc12)NC(=O)C[C@H](CO)NC(=O)[C@@H]1CNCC[C@H]1N > 46 µM, NCCC[C@@H](CC(=O)N[C@@H]1CCCC[C@H]1C(=O)N[C@H](CC(=O)N[C@@H](CCC(=O)O)CC(=O)O)Cc1c[nH]c2ccccc12)NC(=O)C[C@H](CO)NC(=O)[C@@H]1CCCC[C@H]1N > 46 µM

Source: PubChem BioAssay (NCATS)
